# PubChem BioAssay AID1159580 (chemical genetic matrix, 2015)
# Out of some 5,500 compounds screened, about 2,000 (36%) were called active. About 18% were inconclusive and are not listed. The list shows a part of the results. Unmarked numbers belong to inactive results. Rule as the data show it: active = normalized growth mostly below about 0.91 (no sharp cut-off); inconclusive = no clear call, values can overlap the other calls; inactive = mostly above about 0.92.
# Assay: chemical genetic growth profiling, strain panel (AID 1159580);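 also: tested at 20 µM; growth read once vehicle control cultures reached saturation at 30 °C; 1 = growth at the plate median or of vehicle wells; lower values mean less growth of the strain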
# Details: S. cerevisiae deletion strains, growth OD
structure (smiles),measurement,setting,value
O=C(/C=C(\O)c1ccccc1)c1ccccc1O,normalized growth,"locus YAL021C, strain ccr4, stronger effect = lower value",0.843 (active)
same,normalized growth,"locus YAL026C, strain drs2, stronger effect = lower value",0.775 (active)
same,normalized growth,"locus YAL030W, strain snc1, stronger effect = lower value",0.827 (active)
same,normalized growth,"locus YBL061C, strain skt5, stronger effect = lower value",0.776 (active)
same,normalized growth,"locus YBR009C, strain hhf1, stronger effect = lower value",0.667 (active)
same,normalized growth,"locus YBR021W, strain FUR4, stronger effect = lower value",0.939
same,normalized growth,"locus YBR023C, strain chs3, stronger effect = lower value",0.778 (active)
same,normalized growth,"locus YBR171W, strain sec66, stronger effect = lower value",0.807 (active)
same,normalized growth,"locus YBR229C, strain ROT2, stronger effect = lower value",0.778 (active)
same,normalized growth,"locus YBR231C, strain swc5, stronger effect = lower value",0.65 (active)
same,normalized growth,"locus YBR279W, strain paf1, stronger effect = lower value",0.865 (active)
same,normalized growth,"locus YCL011C, strain gbp2, stronger effect = lower value",0.681 (active)
same,normalized growth,"locus YCL016C, strain dcc1, stronger effect = lower value",0.836 (active)
same,normalized growth,"locus YCL029C, strain bik1, stronger effect = lower value",0.593 (active)
same,normalized growth,"locus YCL061C, strain MRC1, stronger effect = lower value",0.812 (active)
same,normalized growth,"locus YCL069W, strain vba3, stronger effect = lower value",0.843 (active)
same,normalized growth,"locus YCR088W, strain abp1, stronger effect = lower value",0.877 (active)
same,normalized growth,"locus YDL005C, strain med2, stronger effect = lower value",0.941
same,normalized growth,"locus YDL035C, strain GPR1, stronger effect = lower value",0.791 (active)
same,normalized growth,"locus YDL040C, strain nat1, stronger effect = lower value",0.918 (active)
same,normalized growth,"locus YDL074C, strain BRE1, stronger effect = lower value",0.28 (active)
same,normalized growth,"locus YDL101C, strain DUN1, stronger effect = lower value",0.595 (active)
same,normalized growth,"locus YDL134C, strain PPH21, stronger effect = lower value",0.827 (active)
same,normalized growth,"locus YDL185W, strain tfp1, stronger effect = lower value",0.817 (active)
same,normalized growth,"locus YDL192W, strain arf1, stronger effect = lower value",0.776 (active)
same,normalized growth,"locus YDR001C, strain nth1, stronger effect = lower value",0.903 (active)
same,normalized growth,"locus YDR069C, strain doa4, stronger effect = lower value",0.701 (active)
same,normalized growth,"locus YDR101C, strain arx1, stronger effect = lower value",0.665 (active)
same,normalized growth,"locus YDR137W, strain rgp1, stronger effect = lower value",0.402 (active)
same,normalized growth,"locus YDR159W, strain sac3, stronger effect = lower value",0.682 (active)
same,normalized growth,"locus YDR162C, strain NBP2, stronger effect = lower value",0.794 (active)
same,normalized growth,"locus YDR195W, strain ref2",1.06
same,normalized growth,"locus YDR297W, strain sur2, stronger effect = lower value",0.856 (active)
same,normalized growth,"locus YDR318W, strain mcm21, stronger effect = lower value",0.844 (active)
same,normalized growth,"locus YDR334W, strain swr1, stronger effect = lower value",0.687 (active)
same,normalized growth,"locus YDR335W, strain msn5, stronger effect = lower value",0.857 (active)
same,normalized growth,"locus YDR388W, stronger effect = lower value",0.736 (active)
same,normalized growth,"locus YDR392W, strain spt3, stronger effect = lower value",0.71 (active)
same,normalized growth,"locus YDR502C, strain sam2, stronger effect = lower value",0.845 (active)
same,normalized growth,"locus YEL003W, strain gim4, stronger effect = lower value",0.709 (active)
same,normalized growth,"locus YEL037C, strain rad23, stronger effect = lower value",0.868 (active)
same,normalized growth,"locus YEL061C, strain CIN8 (second series), stronger effect = lower value",0.903 (active)
same,normalized growth,"locus YEL061C, strain CIN8, stronger effect = lower value",0.826 (active)
same,normalized growth,"locus YER015W, strain faa2, stronger effect = lower value",0.685 (active)
same,normalized growth,"locus YER016W, strain bim1, stronger effect = lower value",0.88 (active)
same,normalized growth,"locus YER110C, stronger effect = lower value",0.787 (active)
same,normalized growth,"locus YER111C, strain swi4, stronger effect = lower value",0.871 (active)
same,normalized growth,"locus YER155C, strain BEM2 (second series), stronger effect = lower value",0.755 (active)
same,normalized growth,"locus YER155C, strain BEM2, stronger effect = lower value",0.413 (active)
same,normalized growth,"locus YER167W, strain BCK2, stronger effect = lower value",0.554 (active)
same,normalized growth,"locus YFR010W, strain ubp6, stronger effect = lower value",0.766 (active)
same,normalized growth,"locus YGL078C, strain dbp3, stronger effect = lower value",0.986
same,normalized growth,"locus YGL086W, strain mad1, stronger effect = lower value",0.794 (active)
same,normalized growth,"locus YGL167C, strain pmr1, stronger effect = lower value",0.895 (active)
same,normalized growth,"locus YGL173C, strain kem1, stronger effect = lower value",0.779 (active)
same,normalized growth,"locus YGL227W, strain vid30, stronger effect = lower value",0.906 (active)
same,normalized growth,"locus YGL240W, strain doc1, stronger effect = lower value",0.758 (active)
same,normalized growth,"locus YGL248W, strain PDE1, stronger effect = lower value",0.491 (active)
same,normalized growth,"locus YGL253W, strain hxk2, stronger effect = lower value",0.543 (active)
same,normalized growth,"locus YGR078C, strain PAC10, stronger effect = lower value",0.914
same,normalized growth,"locus YGR135W, strain pre9, stronger effect = lower value",0.836 (active)
same,normalized growth,"locus YGR252W, strain gcn5, stronger effect = lower value",0.872
same,normalized growth,"locus YHR013C, strain ard1, stronger effect = lower value",0.865
same,normalized growth,"locus YHR027C, strain rpn1, stronger effect = lower value",0.637 (active)
same,normalized growth,"locus YHR030C, strain SLT2, stronger effect = lower value",0.854 (active)
same,normalized growth,"locus YHR079C, strain IRE1 (second series), stronger effect = lower value",0.554 (active)
same,normalized growth,"locus YHR094C, strain hxt1, stronger effect = lower value",0.935
same,normalized growth,"locus YHR129C, strain ARP1, stronger effect = lower value",0.527 (active)
same,normalized growth,"locus YHR142W, strain chs7, stronger effect = lower value",0.648 (active)
same,normalized growth,"locus YHR200W, strain rpn10, stronger effect = lower value",0.863 (active)
same,normalized growth,"locus YIL066C, strain RNR3, stronger effect = lower value",0.696 (active)
same,normalized growth,"locus YIL073C, strain SPO22, stronger effect = lower value",0.301 (active)
same,normalized growth,"locus YIL125W, strain kgd1, stronger effect = lower value",0.98
same,normalized growth,"locus YIR030C, strain dcg1, stronger effect = lower value",0.592 (active)
same,normalized growth,"locus YJL092W, strain hpr5, stronger effect = lower value",0.87 (active)
same,normalized growth,"locus YJL095W, strain BCK1 (second series), stronger effect = lower value",0.741 (active)
same,normalized growth,"locus YJL095W, strain BCK1, stronger effect = lower value",0.254 (active)
same,normalized growth,"locus YJL115W, strain asf1, stronger effect = lower value",0.94
same,normalized growth,"locus YJL129C, strain trk1, stronger effect = lower value",0.741 (active)
same,normalized growth,"locus YJL134W, strain LCB3, stronger effect = lower value",0.908 (active)
same,normalized growth,"locus YJL154C, strain vps35, stronger effect = lower value",0.918 (active)
same,normalized growth,"locus YJL164C, strain tpk1, stronger effect = lower value",0.695 (active)
same,normalized growth,"locus YJL166W, strain qcr8, stronger effect = lower value",0.546 (active)
same,normalized growth,"locus YJL168C, strain set2, stronger effect = lower value",0.958
